Data: PubChem BioAssay
Active and inactive are the calls of the source.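 How the source made its calls, unless noted: active means inhibition of the reporter signal at or above 50%; inactive means inhibition below 50%.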

How the values were obtained:
[1] = inhibitors of TNFa-induced NFkB p65 translocation, primary screen, imaging, HUVEC, MLSMR starter and 10KST1 sets (AID 438;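 active means inhibition above 20% together with a positive visual image hit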;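 further: compound added about 3h40 before a 20 min TNFalpha stimulation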;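 on inhibition: signal is the nuclear over cytoplasmic p65 intensity ratio per well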); conditions: HUVEC TNFa-induced p65 nuclear translocation; cell count: measured here: nuclei count (cytotoxicity indicator), at 2.08 µM; inhibition: at 2 µM, stronger effect = higher value, 0% TNFa-plus-vehicle, 100% no-TNFa wells
[2] = reduction of polyQ htt aggregates in cells – imaging, exon1htt(103Q)mCFP cells, high-content imaging, primary screen (AID 483;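 active means visual image review flags a hit and inhibition of aggregation exceeds 20%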;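 further: compound exposure lasted 3 days before fixation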;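 on nuclei count: percent of the per-plate median nuclei count of sample wells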); conditions: exon1htt(103Q)mCFP cell line, aggregate imaging, at 2 µM; inhibition of aggregation: stronger effect = higher value; nuclei count: measured here: cell count, toxicity
[3] = endothelial E-selectin expression blockers – imaging, HUVEC, immunofluorescence, MLSMR starter and 10KST1 sets, primary screen (AID 487;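 active means visually confirmed hit in the image check and inhibition above 20%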;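 on inhibition: signal is fraction of cell area covered by stained E-selectin grains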;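 on nuclei count: 100% = median nuclei count of all wells on the same plate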); conditions: HUVEC TNFalpha-induced E-selectin immunofluorescence imaging, at 2 µM; inhibition: stronger effect = higher value; nuclei count: measured here: cell number, toxicity
[4] = target: Voltage-gated potassium channel subunit beta-2 (Rattus norvegicus) (UniProt P62483); assay: inhibitors of rat Kvbeta2 reductase activity – biochemical, NADPH fluorescence, primary screen (AID 622;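 active means fluorescence slope higher than the sample average by over 3 SD, cut at about -0.22 in these data, passing the limit was not always enough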;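 further: slope of raw intensity against log time taken from 70 to 1610 s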); conditions: recombinant KvBeta, 4-cyanobenzaldehyde reduction, at 10 µM, stronger effect = higher value
[5] = target: Voltage-gated potassium channel subunit beta-2 (Rattus norvegicus) (UniProt P62483); assay: enhancers of rat Kvbeta2 NADPH turnover – biochemical, NADPH fluorescence, primary screen (AID 623;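 active means NADPH fluorescence slope more negative than the mean of all samples by about 3 SD, 99.7% confidence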;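 further: fluorescence intensity change per second fitted from 20 to 320 s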); conditions: Recombinant KvBeta, NADPH fluorescence decrease slope, 10 min; at 10 µM; stronger effect = lower value
[6] = target: Alpha-2C adrenergic receptor (Homo sapiens) (UniProt P18825); assay: compounds altering alpha2C-coupled GIRK flux – cell-based, HEK293 alpha2C/GIRK1/2, thallium flux, primary screen (AID 624;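 active means fluorescence slope after compound addition differing from the mean of all screened samples at 99.7% confidence, in either direction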;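 further: slope of fluorescence ratio to pre-addition baseline per second over 15 to 24 s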); conditions: thallium flux BTC fluorescence, at 10 µM, actives lie on both sides
[7] = blockers of RIG-like receptor reporter activation – cell-based, Sendai virus stimulus, luciferase, 10K MLSCN set, TLR/RLR signaling modifier project, primary screen (AID 602276;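 active means inhibition at or above 50% at 10 µM; inactive means inhibition below 50%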;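 further: firefly luciferase from ISG56 promoter only with Renilla not read in this screen; 0% = Sendai virus plus DMSO and 100% = medium plus DMSO without virus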); conditions: HEK293 RL24 IRF3 luciferase reporter, at 10 µM, stronger effect = higher value
[8] = TLR3 IRF3 reporter activation blockers – cell-based, poly I:C stimulus, luciferase, 10K MLSCN set, primary screen (AID 602277); conditions: HEK293-TLR3 RL24 IRF3 luciferase reporter, at 10 µM, stronger effect = higher value

Alpha-2C adrenergic receptor (Homo sapiens), sequence (P18825 whole entry, looked up): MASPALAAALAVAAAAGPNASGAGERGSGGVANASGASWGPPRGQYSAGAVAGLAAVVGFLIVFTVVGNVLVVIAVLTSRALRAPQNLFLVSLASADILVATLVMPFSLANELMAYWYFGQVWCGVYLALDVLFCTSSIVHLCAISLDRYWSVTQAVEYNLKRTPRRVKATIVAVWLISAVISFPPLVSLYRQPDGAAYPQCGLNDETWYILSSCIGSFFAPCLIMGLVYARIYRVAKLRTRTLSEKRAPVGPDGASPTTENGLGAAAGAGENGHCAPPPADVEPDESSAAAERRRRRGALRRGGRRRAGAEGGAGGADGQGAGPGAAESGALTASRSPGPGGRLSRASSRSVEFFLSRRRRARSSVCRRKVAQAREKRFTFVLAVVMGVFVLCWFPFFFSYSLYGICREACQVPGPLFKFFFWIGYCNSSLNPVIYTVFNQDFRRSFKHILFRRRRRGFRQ
Voltage-gated potassium channel subunit beta-2 (Rattus norvegicus), sequence (P62483 whole entry, looked up): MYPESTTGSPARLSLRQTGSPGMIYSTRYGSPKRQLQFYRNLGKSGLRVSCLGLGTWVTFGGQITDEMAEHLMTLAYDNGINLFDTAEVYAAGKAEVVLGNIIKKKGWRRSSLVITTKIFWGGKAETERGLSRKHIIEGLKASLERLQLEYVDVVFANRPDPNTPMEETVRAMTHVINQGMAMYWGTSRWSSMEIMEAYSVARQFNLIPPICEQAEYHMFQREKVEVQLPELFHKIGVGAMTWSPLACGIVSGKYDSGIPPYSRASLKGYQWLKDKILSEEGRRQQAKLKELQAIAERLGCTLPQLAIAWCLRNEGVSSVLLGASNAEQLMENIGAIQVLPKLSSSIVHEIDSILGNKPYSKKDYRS

Compound	cell count [1]	inhibition [1]	inhibition of aggregation [2]	nuclei count [2] [%]	inhibition [3]	nuclei count [3] [%]	fluorescence slope [4]	NADPH fluorescence slope [5]	slope [6]	inhibition [7]	inhibition [8]
Cc1nnc(NCCc2ccccc2)n(N)c1=O	806	-5.5% (inactive)	-21.2% (inactive)	106	-35% (inactive)	121	-0.514 (inactive)	4.9e-06 (inactive)	0.00506 (inactive)	2.54% (inactive)	5.29% (inactive)
N#CC1=C(N)Oc2cc(O)ccc2C1C1CCCCC1 (stereo unspecified)	527	0.6% (inactive)	18.3% (inactive)	103	-33.8% (inactive)	85.8	-0.443 (inactive)	1.3e-05 (inactive)	0.00336 (inactive)	14.1% (inactive)	25.6% (inactive)
CC(=O)NCc1nc2ccccc2n1C(C)C	518	13% (inactive)	15.8% (inactive)	110	6.4% (inactive)	119	-0.575 (inactive)	-3.7e-05 (inactive)	0.00817 (inactive)	7.73% (inactive)	21.5% (inactive)
Cn1c(CNc2nc(-c3ccccc3)cs2)nnc1SCC(=O)N1CCc2ccccc21	628	11.1% (inactive)	18.4% (inactive)	91.5	-65.9% (inactive)	140	-0.595 (inactive)	-3e-05 (inactive)	0.00569 (inactive)	-7.07% (inactive)	5.89% (inactive)
CC(C)c1ccc(NC(=O)CCNS(=O)(=O)c2cccc3nonc23)cc1	669	-6.5% (inactive)	24.6% (inactive)	98	-55.8% (inactive)	106	-0.544 (inactive)	2.2e-05 (inactive)	0.00564 (inactive)	16.4% (inactive)	24.2% (inactive)
COc1ccc(-n2c(SCC(=O)c3c(N)n(C)c(=O)n(C)c3=O)nc3ccccc32)cc1	735	1.4% (inactive)	10.2% (inactive)	110	-35.8% (inactive)	106	-0.581 (inactive)	-4.1e-05 (inactive)	0.00517 (inactive)	10.6% (inactive)	14.8% (inactive)
COC(=O)c1cc(Br)c(=O)n(-c2ccc(OC)cc2)c1	542	-0.5% (inactive)	-13.6% (inactive)	108	25.8% (inactive)	112	-0.503 (inactive)	-3.9e-05 (inactive)	0.00452 (inactive)	12.6% (inactive)	23.2% (inactive)
Cc1cccc(NC(=O)CCN2CCN(C/C=C/c3ccccc3)CC2)c1	727	4.3% (inactive)	4.2% (inactive)	98.6	15.3% (inactive)	104	-0.511 (inactive)	-2.6e-05 (inactive)	0.00628 (inactive)	13.8% (inactive)	6.07% (inactive)
CC(=O)Nc1ccc(NC(=O)Cn2cc3c(n2)CCC(C)C3)cc1 (stereo unspecified)	549	-6.3% (inactive)	3.5% (inactive)	95.1	-58.6% (inactive)	103	-0.284 (inactive)	-4.3e-05 (inactive)	0.00496 (inactive)	16.6% (inactive)	23% (inactive)
COC(=O)CSC1=C(C#N)C(c2ccccc2)CC(=O)N1 (stereo unspecified)	317	1.5% (inactive)	-2.2% (inactive)	89.5	7.2% (inactive)	86.9	-0.372 (inactive)	-1.7e-05 (inactive)	0.00515 (inactive)	25.3% (inactive)	21.9% (inactive)
CCc1c(C)nc2ncnn2c1N1CCC(C(=O)NCc2cccc(OC)c2)CC1	716	-5.5% (inactive)	-13.4% (inactive)	66	-34.8% (inactive)	116	-0.499 (inactive)	-4.5e-05 (inactive)	0.00565 (inactive)	5.24% (inactive)	1.67% (inactive)
c1ccc(Cn2nnnc2C(c2cccs2)N2CCSCC2)cc1 (stereo unspecified)	482	-10.4% (inactive)	-0.3% (inactive)	110	-56.7% (inactive)	95.9	-0.514 (inactive)	-6.4e-05 (inactive)	0.00524 (inactive)	-6.43% (inactive)	14.3% (inactive)
COCCN1Cc2cccc(C(=O)Nc3cccnc3)c2C1=O	649	-26.5% (inactive)	-6.7% (inactive)	100	-39.6% (inactive)	100	-0.503 (inactive)	-0.000182 (inactive)	0.00506 (inactive)	6.71% (inactive)	5.54% (inactive)
CCCN(Cc1cc2ccc(C)cc2[nH]c1=O)C(=O)c1cccnc1	779	2.6% (inactive)	-34.8% (inactive)	104	-5.8% (inactive)	109	-0.46 (inactive)	1.6e-05 (inactive)	0.00624 (inactive)	11.3% (inactive)	27.1% (inactive)
CSc1oc(-c2ccccc2)nc1S(=O)(=O)c1ccc(F)cc1	417	8.3% (inactive)	1% (inactive)	101	-45.5% (inactive)	107	-0.481 (inactive)	-3.1e-05 (inactive)	0.00494 (inactive)	16.4% (inactive)	22.3% (inactive)
NC(=O)CCS(=O)(=O)CCN1CCCCC1	361	5.7% (inactive)	2.7% (inactive)	89.8	-14.9% (inactive)	116	-0.435 (inactive)	4.4e-05 (inactive)	0.0056 (inactive)	19.5% (inactive)	23.8% (inactive)
Cc1ccc(C2=Nc3ccccc3NC(C)(c3ccc(C)o3)C2)o1 (stereo unspecified)	696	1.6% (inactive)	-18.4% (inactive)	100	-39.9% (inactive)	100	-0.54 (inactive)	1.2e-05 (inactive)	0.00401 (inactive)	-47.1% (inactive)	-67.9% (inactive)
O=C(Nc1nccs1)c1cccc(NC(=O)C2CC2)c1	411	-0.5% (inactive)	-6.6% (inactive)	98	-19% (inactive)	116	-0.409 (inactive)	-3.4e-05 (inactive)	0.00472 (inactive)	2.3% (inactive)	-13.6% (inactive)
CCOC(=O)Nc1c(O)ccc2oc(C)c(-c3ccccc3)c12	271	-6.4% (inactive)	-22% (inactive)	104	-63.2% (inactive)	106	-0.5 (inactive)	-0.000121 (inactive)	0.0037 (inactive)	18.3% (inactive)	28.6% (inactive)
CN(C)S(=O)(=O)c1ccc2c(c1)c(=O)c(C(=O)NCCCN1CCCCCC1)cn2C	707	-2.8% (inactive)	4.4% (inactive)	101	-51.2% (inactive)	106	-0.601 (inactive)	-3.3e-05 (inactive)	0.00602 (inactive)	0.741% (inactive)	31.9% (inactive)
COc1ccc2oc(=O)c(C(=O)N3CCN(c4ccccc4F)CC3)cc2c1	365	-0.4% (inactive)	-3.7% (inactive)	95.9	-15.2% (inactive)	109	-0.335 (inactive)	2.4e-05 (inactive)	0.00535 (inactive)	16.3% (inactive)	21.2% (inactive)
CC(=O)c1cccc(NS(=O)(=O)c2ccc3c(c2)oc(=O)n3C)c1	299	-9% (inactive)	0.5% (inactive)	119	-52% (inactive)	117	-0.437 (inactive)	-2.3e-05 (inactive)	0.00511 (inactive)	6.35% (inactive)	2.39% (inactive)
CC(C)n1c(NCc2c[nH]c3ccccc23)nc2ccccc21	489	1% (inactive)	20.3% (inactive)	54.6	-5.1% (inactive)	86.6	-0.511 (inactive)	-4.3e-05 (inactive)	0.00272 (inactive)	-4.81% (inactive)	-0.81% (inactive)
COC(=O)CS(=O)(=O)c1nnc([C@H](Cc2ccccc2)NC(=O)OC(C)(C)C)o1	493	-8% (inactive)	22% (inactive)	84.1	38.4% (inactive)	89	-0.486 (inactive)	-5.6e-05 (inactive)	0.00353 (inactive)	15.1% (inactive)	33.7% (inactive)
CCOP(=O)(c1ccc(N(C)C)cc1)C(O)c1ccccc1OC (stereo unspecified)	728	-5.5% (inactive)	-2.8% (inactive)	113	-31.9% (inactive)	116	-0.387 (inactive)	4.7e-05 (inactive)	0.00598 (inactive)	1.78% (inactive)	10.6% (inactive)
CCOc1ccc(N(CC(=O)NCc2cccc(OC)c2)S(=O)(=O)c2c(C)noc2C)cc1	362	-3.2% (inactive)	18.9% (inactive)	95	-114% (inactive)	104	-0.415 (inactive)	1.6e-05 (inactive)	0.00505 (inactive)	-5.75% (inactive)	-5.65% (inactive)
